# In PubChem BioAssay (EPA / NIEHS):
# Inconclusive results are not listed. The source made the active and inactive calls. Rule for the calls, unless noted: active = hit-call score of the fitted dose curve at least 0.9, where 1 is the maximum; inconclusive = response in the unintended direction; inactive = score below 0.9.
# Legend:
# [1] = test system: SERPINA7 (gene 6906); experiment: CCTE_GLTED_hTBG: CCTE's human Thyroxine-binding Globulin (TBG) Inhibition Assay, Great Lakes Toxicology and Ecology Division (GLTED) Lab (AID 2284343);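 note: active chemicals lower fluorescence versus DMSO baseline by displacing probe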
# Summary of the method: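 Cell-free binding assay in which human TBG is incubated with test chemical for 2 hours and displacement of the fluorescent probe ANSA is read at 380 nm excitation/475 nm emission. Activity is fitted against DMSO as the negative control.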
# [2] = test system: TTR (gene 7276); experiment: CCTE_GLTED_hTTR_0.5uM: CCTE's human Transthyretin (hTTR) Inhibition Assay, with 0.5uM TTR, Great Lakes Toxicology and Ecology Division (GLTED) Lab (AID 2284320; active = hit-call score of the fitted dose curve at least 0.9, where 1 is the maximum; inactive = score below 0.9)
# Summary of the method: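 Cell-free displacement assay in which human TTR at 0.5 uM was incubated with test chemical for 2 h. Displacement of the ANSA probe was read by fluorescence at 380 nm excitation/475 nm emission. Loss of signal was fitted in the positive direction versus DMSO.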
# [3] = CCTE_Mundy_HCI_iCellGluta_NOG_NeuronCount: CCTE's Neurite Outgrowth Assay in iCellGluta cells for Neuron Count, Mundy Lab (AID 2284340);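 note: cells fixed about 48 h after compound addition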
# Summary of the method: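 Neuron count read by automated high-content imaging of Hoechst 33342 and betaIII-tubulin/Alexa Fluor-488 labelling in human iPSC glutamatergic neurons. Activity fitted relative to DMSO.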
# [4] = CCTE_Mundy_HCI_iCellGluta_NOG_NeuriteCount: CCTE's Neurite Outgrowth Assay in iCellGluta cells for Neurite Count, Mundy Lab (AID 2284342);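 note: chemical exposure about 48 hours starting 2 hours after plating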
# [5] = Tanguay_ZF_120hpf_MO24: Oregon State University Tanguay Lab 24 Hour Post-fertilization zebrafish Assay for Mortality (AID 2284389; active = hit-call score of the fitted dose curve at least 0.9, where 1 is the maximum; inactive = score below 0.9)
# Summary of the method: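 Dechorionated wild-type zebrafish embryos, 1 per well, statically exposed from 6 hpf at 28C, 0.64% DMSO final. Mortality scored as binary present/absent at 24 hpf by brightfield microscopy, relative to DMSO.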
# [6] = Tanguay_ZF_120hpf_DP24: Oregon State University Tanguay Lab 24 Hour Post-fertilization zebrafish Assay for Delayed Development (AID 2284390; active = hit-call score of the fitted dose curve at least 0.9, where 1 is the maximum; inactive = score below 0.9)
# Summary of the method: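 Dechorionated 5D wild-type zebrafish embryos exposed statically from 6 hpf, one per well, 0.64% DMSO final, 28 C, sealed and dark. Developmental progression scored at 24 hpf by brightfield as binary present/absent; dead embryos excluded.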
# [7] = CCTE_Deisenroth_5AR_NBTE_donor: CCTE's 5alpha-reductase NanoBRET Target Engagement Assay […], Deisenroth Lab (AID 2284319; active = hit-call score of the fitted dose curve at least 0.9, where 1 is the maximum; inactive = score below 0.9); settings: actives raise or lower the signal
# Summary of the method: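 HEK293T cells transiently expressing SRD5A2-NanoLuc, exposed 5 h to chemicals (8 points, 10 nM - 29.9 uM), with testosterone tracer for the final 2 h. Donor luminescence at 460 nm read after Nano-Glo substrate plus extracellular NanoLuc inhibitor; bidirectional fit versus DMSO.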
# [8] = CCTE_Deisenroth_5AR_NBTE_acceptor: CCTE's 5alpha-reductase NanoBRET Target Engagement Assay - Autofluorescence Screen, Deisenroth Lab (AID 2284321; active = hit-call score of the fitted dose curve at least 0.9, where 1 is the maximum; inactive = score below 0.9;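 note: compound fluorescence in the acceptor channel under 460 nm excitation flags autofluorescence artifacts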); settings: actives raise or lower the signal
# Summary of the method: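 Chemicals diluted to a nominal 100 uM in DMSO were scanned at 460 nm excitation. Samples were read in three independent runs (n=3). Gain or loss of acceptor signal was fitted relative to DMSO.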
# [9] = test system: SRD5A2 (gene 6716); experiment: CCTE_Deisenroth_5AR_NBTE_ratio: CCTE's 5alpha-reductase NanoBRET Target Engagement Assay - Ratio, Deisenroth Lab (AID 2284322; active = hit-call score of the fitted dose curve at least 0.9, where 1 is the maximum; inactive = score below 0.9); settings: actives raise or lower the signal
# Summary of the method: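 Reverse-transfect HEK293T with pNLF1-C-SRD5A2, express 20 h. Pre-incubate cells with chemical 3 h (8-point series, 10 nM - 29.9 uM, duplicate). Add testosterone tracer, 2 h more. Add substrate/inhibitor, read donor and acceptor emission.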
# [10] = CCTE_Deisenroth_H295R-HTRF_384WELL_ESTRADIOL: CCTE's H295R-HTRF Assay Evaluation of Estradiol Concentration, Deisenroth Lab (AID 2284361; active = hit-call score of the fitted dose curve at least 0.9, where 1 is the maximum; inactive = score below 0.9); settings: actives raise or lower the signal
# Summary of the method: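 H295R cells exposed 48 h to chemicals at 0.001 - 100 uM final (nine points, triplicate); estradiol in conditioned medium measured by HTRF immunoassay, fitted bidirectionally versus DMSO. Viability by CellTiter-Glo on same plates.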
# [11] = CCTE_Deisenroth_H295R-HTRF_384WELL_TESTOSTERONE: CCTE's H295R-HTRF Assay Evaluation of Testosterone Concentration, Deisenroth Lab (AID 2284373; active = hit-call score of the fitted dose curve at least 0.9, where 1 is the maximum; inactive = score below 0.9); settings: actives raise or lower the signal
# Summary of the method: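 H295R cells were acclimated 24 h, then exposed 48 h to nine concentrations (0.001–100 uM final) in technical triplicate, n=5. Testosterone in conditioned medium was measured by HTRF (em 620/665 nm). Fitting was bidirectional versus DMSO; CellTiter-Glo viability ran on the same plates.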
# [12] = CCTE_Deisenroth_H295R-HTRF_384WELL_CTOX: Cytotoxicity Assessment in CCTE's H295R-HTRF Assay, Deisenroth Lab (AID 2284380)
# Summary of the method: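 H295R adrenocortical carcinoma cells plated 24 h, then exposed 48 h to nine-point series 0.001–100 uM final, triplicate, n=5. ATP measured by CellTiter-Glo 2.0 luminescence on same plates after medium collection; loss versus DMSO.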
smiles,measurement,setting,value
CCCCOCCOC(=O)COc1ccc(Cl)cc1Cl,AC50,[1],12.7 µM (active)
O=C(OCCc1ccccc1)c1ccccc1,AC50,[1],22.6 µM (active)
O=C(O)C(F)(F)C(F)(F)C(F)(F)C(F)(F)C(=O)O,AC50,[2],5.53 µM (active)
same,outcome,[3],inactive
same,outcome,[4],inactive
same,outcome,[5],inactive
same,outcome,[6],inactive
CC(CCC(=O)O)(c1ccc(O)cc1)c1ccc(O)cc1,AC50,[1],37.7 µM (active)
Cc1ccc([N+](=O)[O-])cc1N,AC50,[1],50 µM (active)
CCCCCC[C@@H](O)C/C=C\CCCCCCCC(=O)OCC(O)CO (some centres not stated),AC50,[1],26.9 µM (active)
COc1cc(O)c(C(=O)c2ccccc2)cc1S(=O)(=O)O,AC50,[1],29.8 µM (active)
O=S(=O)(O)c1ccc(N=Nc2c(O)ccc3ccccc23)cc1,AC50,[7],13.3 µM (active)
same,outcome,[8],inactive
same,AC50,[9],26.6 µM (active)
same,AC50,[1],19 µM (active)
CC(C)(C)NC(=O)[C@H]1CC[C@H]2[C@@H]3CC[C@H]4NC(=O)C=C[C@]4(C)[C@H]3CC[C@]12C,outcome,[7],inactive
same,outcome,[8],inactive
same,AC50,[9],0.00734 µM (active)
same,outcome,[10],inactive
same,outcome,[11],inactive
same,outcome,[12],inactive
CCOC(=O)C1=NOC(c2ccccc2)(c2ccccc2)C1,AC50,[1],2.68 µM (active)
CCCCNS(=O)(=O)c1ccc(C)cc1,AC50,[1],21.4 µM (active)
N#Cc1ccc(C(c2ccc(C#N)cc2)n2cncn2)cc1,outcome,[10],inactive
same,outcome,[11],inactive
same,outcome,[12],inactive
CC(C)(c1ccccc1)c1ccc(Nc2ccc(C(C)(C)c3ccccc3)cc2)cc1,AC50,[1],25.2 µM (active)
